In all, about 290,000 compounds went through this assay and about 3,000 (1%) were called active. This is one part of a sample in which actives are shown more often than they occur. A number with no mark means an inactive call. Cut-off read from the data, not from the text of the source: active = inhibition mostly above about 36% (no sharp cut-off); inactive = mostly below about 34%.

This test can be described thus: inhibition of NOD1-driven NF-kB reporter – cell-based, luminescence, uHTS, primary screen (AID 1578).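 Note: HEK-293T reporter cells stimulated with the NOD1 agonist gamma-tri-DAP.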 Particulars: NOD1-driven NF-kB luciferase reporter cells, at 4 µM, stronger effect = higher value. (In general: In a reporter assay the amount or activity of a reporter protein is the signal.)
As a reminder, the inhibition is the drop in the measured response relative to a control, in per cent. Regarding `CCOC(=O)C(c1ccccc1)C(Nc1ccc(F)cc1)c1ccccn1` (centres undefined), the inhibition is -2%.
Take `CN1CCN(c2ccccc2NC(=S)NC(=O)c2cc3ccccc3o2)CC1`: the inhibition was 5.8%.
With `COc1ccc(/C=N/Nc2ccccn2)cc1OC` the figure was 1.4%.
For `Clc1ccc(C2=NN(c3ccccc3)C(c3ccco3)C2)cc1` (centres undefined), the inhibition is -9.1%.
In the case of `CC1(C(=O)NNC(=O)c2cccc([N+](=O)[O-])c2)CC1(Br)Br` (centres undefined), the inhibition is -8.9%.
With `O=C(/C=C/Nc1ccccc1Br)c1ccccn1` the figure was 84.5% (active).
On to `Cc1ccc2oc(/N=C(\N)NC(=O)C3CC3)nc2c1`, for which the inhibition is -13.8%.
For the compound `CCn1c(SCC(=O)Nc2nc(-c3ccccc3)cs2)nnc1-c1ccccc1O`, the inhibition is 12.7%.
As for `CCOC(=O)C1(Cc2ccc(OC)cc2)CCN(C(=O)CCn2cccn2)CC1`, the inhibition is 1.1%.
Consider `CCOC(=O)c1ccc(Cl)c(NC(=O)c2ccc(-c3ccccc3)cc2)c1`, for which the inhibition is 104% (active).
With `O=C(Cn1c(=O)c2sccc2n(Cc2ccc([N+](=O)[O-])cc2)c1=O)NCCc1ccccc1` the figure was -16.6%; with `O=C(CSc1nnnn1-c1ccccc1)Nc1ccccc1`, -15.6%; with `Cc1ccc([N+](=O)[O-])cc1N(CC(=O)NCC1CCCO1)S(C)(=O)=O` (centres undefined), 60.2% (active).
As to `CC(=O)N1[C@H](Cc2ccccc2)C=C[C@]1(C)C(=O)NCc1ccc(C)o1`, the inhibition was 99.7% (active).
With `C=CCn1cc(C(C)=O)c(=O)[nH]c1=O` the figure was -20.3%; with `Cc1ccc(Nc2nc(CSc3nnc(-c4cccnc4)n3-c3ccccc3C)cs2)cc1`, 87% (active); with `COc1ccc(NC(=O)CN2C(=O)NC(C)(c3ccccc3)C2=O)cc1Cl` (centres undefined), -50.5%.
Take `O=C(N/N=C/c1cccc(F)c1)c1ccc(Cl)cc1`: the inhibition is -50.5%.
With `CCC1C/C(=C\c2cccnc2)C(=O)/C(=C/c2cccnc2)C1` (centres undefined) the figure was 103% (active).
Regarding `O=C(CSc1nnc(CNC(=O)c2cccs2)o1)Nc1ccc(Br)cc1`, the inhibition is -31.8%.
In the case of `CCOc1ccc(OCc2ccc(C(=O)N/N=C(\C)c3ccccn3)cc2)cc1`, the inhibition is 91.6% (active).
For `COc1ccccc1CN1CC(C(=O)NCCc2ccc(Cl)cc2)CC1=O` (centres undefined), the inhibition is -8.7%.
In the case of `CCOC(=O)C1=C(C(F)(F)F)Nc2ncnn2C1c1cc(OC)ccc1OC` (centres undefined), the inhibition is 10.8%.
With `COc1cc(Cl)c(C)cc1NC(=O)c1ccc(NS(=O)(=O)c2ccc(F)c(F)c2)cc1` the figure was 14.5%; with `COc1cccc(C2CC(c3ccc(Cl)cc3)Nc3nc(N)nn32)c1` (centres undefined), 13.7%; with `COc1ccc(C(=O)/C=C/C(=O)N(CC(=O)NCCC(C)C)Cc2cccs2)c(O)c1`, 86.8% (active).
Turning to `Oc1ccc(C[C@@H]2CNC(=S)N2CCCCC2CCCCC2)cc1`, the inhibition is -30.3%.
With `Oc1ccccc1/C=N/NC(=S)NC1CC2C=CC1C2` (centres undefined) the figure was -1.4%; with `CCOc1ccc(NS(=O)(=O)c2ccc(C(=O)N(CC)CC(=O)NCc3cccs3)cc2)cc1`, -1.7%.
On to `CC(C)C(=O)Nc1ccc(NC(=O)c2ccccc2Cl)nc1`, for which the inhibition was -13.2%.
With `O=C(Nc1nc2c(F)cccc2s1)c1ccc([N+](=O)[O-])o1` the figure was 7.3%.
In the case of `COc1cc(OC)cc(C(=O)Nc2ccc(S(=O)(=O)N3CCOCC3)cc2)c1`, the inhibition is -9.3%.
As for `O=C(O)c1ccc(Nc2ncnc3scc(-c4ccccc4)c23)cc1`, the inhibition was -63%.
As to `O=C(C1=NN[C@@H]2C(=O)N(c3ccccc3C(F)(F)F)C(=O)[C@H]12)c1ccc2ccccc2n1`, the inhibition is -11.3%.
Consider `O=C1C(Cl)=C(Nc2ccc3cn[nH]c3c2)C(=O)c2ccccc21`, for which the inhibition is 61.1% (active).
Consider `O=C(c1ccco1)N(Cc1ccco1)Cc1cc2ccccc2[nH]c1=O`, for which the inhibition is 5.8%.
Take `NC(=O)COc1ccc(/C=N\NC(=O)c2ccc(-c3ccccc3)cc2)cc1`: the inhibition is 2.5%.
On to `O=C1c2ccccc2C2=Nc3ccccc3SC(c3ccccc3F)C12` (centres undefined), for which the inhibition was 36.8%.
In the case of `CC(=O)c1c(C)[nH]c(C(=O)Nc2ccc(C)c(S(=O)(=O)N(C)C)c2)c1C`, the inhibition is -63.3%.
As for `CN(C)CCOc1cccc(Cl)c1`, the inhibition is -12.3%.
`Cc1nn(CC(=O)N2CCN(C)CC2)c(=O)c2c1sc1ccccc12`: the inhibition is -7.7%.
Turning to `COc1ccc(CNC(=O)C2(CC(=O)NC(C)(C)C)CCCC2)cc1`, the inhibition was 4.9%.
Regarding `O=C1N/C(=N\N=C\c2ccc3ncccc3c2)SC1Cc1ccc(SC(F)F)cc1` (centres undefined), the inhibition is -44%.
Turning to `COc1ccc(/C=C2\Sc3ccc(C(=O)NCc4cccnc4)cc3N(C)C2=O)cc1OC`, the inhibition was 42.3% (active).
As to `COc1ccc(CNc2nc(Cl)c(C#N)s2)cc1`, the inhibition is 3.8%.
For `CC(=O)c1cccc(NC(=O)Nc2ccc3c(c2)OCO3)c1`, the inhibition was -20.8%.
As to `Cc1ccc(S(=O)(=O)NCCNC(=O)c2ccccc2)cc1`, the inhibition was -16.6%.
In the case of `CCCCC(=O)NC(c1cccs1)c1cc(Cl)c2cccnc2c1O` (centres undefined), the inhibition is -31.4%.
As for `COc1ccccc1N1Cc2ccc(OC)c(OC)c2C1=O`, the inhibition is -5.2%.
Take `CC1CCc2c(sc3ncnc(N4CCOCC4)c23)C1` (centres undefined): the inhibition is -28.8%.
As to `O=S(=O)(c1cccs1)N1CCN(S(=O)(=O)c2cccs2)CC1`, the inhibition is -16.1%.
In the case of `O=C(N/N=C/c1ccc(OC(F)F)cc1)c1ccc(CSc2nc3ccccc3[nH]2)cc1`, the inhibition was -27.9%.
On to `CCOC(=O)c1ccc(NC(=O)COc2ccc(S(=O)(=O)NC(C)(C)C)cc2)cc1`, for which the inhibition was -33.5%.
`Cc1ccc(C(=O)NC(NCc2ccccc2)C(Cl)(Cl)Cl)cc1` (centres undefined): the inhibition is 5.2%.
With `COc1cccc(NC(=O)c2ccccc2N2C(=O)C3C4C=CC(C5CC45)C3C2=O)c1` (centres undefined) the figure was -54.1%; with `C=CCN=C1NN=C(c2cc(C)n(CCOC)c2C)CS1`, 88.5% (active).
As for `CC(=O)N1[C@H](Cc2ccccc2)C=C[C@]1(C)C(=O)NCCc1c[nH]c2ccccc12`, the inhibition was -15.7%.
As for `CCOC(=O)N(NC(=O)C(O)(c1ccccc1)c1ccccc1)c1ccccc1`, the inhibition is -25.2%.
For `CC(=O)Oc1cc(OC(C)=O)c2c(=O)c(-c3ccc4c(c3)OCCCO4)c(C)oc2c1`, the inhibition was -3%.
Take `CC(C)(C)S(=O)(=O)/C(C#N)=N/Nc1ccc(Cl)cc1`: the inhibition is 4.5%.
For the compound `C=CCO/N=C/C1C(=O)CC(C)(C)CC1=O`, the inhibition is -25.9%.
Take `CC1COc2ccccc2N1C(=O)c1ccccc1Cl` (centres undefined): the inhibition is 4.6%.
Consider `CC(=O)Nc1ccc(NC(=O)CSc2nnc(NC(=O)C3CC3)s2)cc1`, for which the inhibition is -6.1%.
Regarding `CCOC(=O)N1CCN(C(=O)CN(C2CCCCC2)S(=O)(=O)c2c(C)cc(C)cc2C)CC1`, the inhibition was -2.2%.
With `Cc1cc(=O)oc(C)c1C(=O)OCC(=O)c1ccc(Br)cc1` the figure was -27.3%; with `N#C/C(=C(/O)CN1CCOCC1)c1nc(-c2ccccc2)cs1`, -15.4%; with `CC(=O)N1c2ccccc2C(C)(C)C2CCC(C)CC21` (centres undefined), -5.9%.
For the compound `c1ccc(-c2nc(-c3ccccn3)no2)cc1`, the inhibition is 54.3% (active).
As to `Cc1ccc(S[C@@H](CCN2CC[C@H](O)CCC2=O)c2ccccc2)cc1`, the inhibition was -12.3%.
For the compound `O=C(CSc1ncccn1)Nc1ncc(C(F)(F)F)cc1Cl`, the inhibition was -20.5%.
For the compound `Cc1ccc(C(=O)CSc2nc(-c3ccccc3)cc(=O)[nH]2)cc1`, the inhibition is 64.8% (active).
For `O=C(CCl)Nc1cccc(-c2cnc3ccccc3n2)c1`, the inhibition was 104% (active).
With `O=C(Nc1ccc(Cl)cc1)Nc1nnc(CSc2ccc(Cl)cc2)s1` the figure was -8.9%; with `O=C1/C(=C/c2cccnc2)CC/C1=C\c1cccnc1`, 5.4%.
With `COc1ccc(N=Cc2cc(Cc3ccccc3Cl)cc([N+](=O)[O-])c2O)cc1OC`, the inhibition is 62.4% (active).
Consider `C=CCOc1ccc(C(=O)/C=C2/C(=O)Nc3ccccc32)cc1`, for which the inhibition was 1.1%.
Consider `Cc1cccc(CC(=O)OCn2nnc3ccccc3c2=O)c1`, for which the inhibition is -15.8%.
`Cc1nnc(SCC(=O)NC2CC2)s1`: the inhibition was -18.8%.
With `O=C(O)C(Cc1ccccc1)N1C(=O)/C(=C/c2ccccc2)SC1=S` (centres undefined) the figure was 40.1%; with `COC(=O)C1=C(CSc2nc3ccccc3s2)NC(=O)NC1c1ccc(F)cc1` (centres undefined), -25.4%; with `CCOC(=O)C(=Cc1ccc(F)cc1)C(=O)OCC`, 31.2%.
`Cc1cc2nc(-c3ccc(SCC(=O)NC(C)C)nc3)[nH]c2cc1C`: the inhibition was 23.9%.
With `O=C(NCc1ccccn1)c1nc(Cn2cc([N+](=O)[O-])cn2)no1` the figure was -23.2%.
With `Cc1cc(C)c(C#N)c(SCc2nnc(-c3ccccc3[N+](=O)[O-])o2)n1` the figure was -26%.
`O=C(CCS(=O)(=O)c1ccccc1)Nc1ccc2c(c1)OCO2`: the inhibition was -59.3%.
As for `COc1cccc(NC(C)C(=O)N2CC(C)OC(C)C2)c1` (centres undefined), the inhibition is -26.3%.
As for `COc1ccc(NC(=O)Cn2c3ccc(OC)cc3c3nc4n(c(=O)c32)CCS4)cc1`, the inhibition was -15.9%.
For `COc1ccccc1CN1CC(C(=O)N(C)CCCn2nc(C)cc2C)CCC1=O` (centres undefined), the inhibition was -33.8%.
For `O=C(COC(=O)c1ccccc1Br)NCc1ccccc1`, the inhibition is -32%.
Turning to `O=C(NCCNC(=O)c1ccco1)c1ccco1`, the inhibition is 5%.
`O=[N+]([O-])c1ccc(Cl)c(CN2CCN(c3ncccn3)CC2)c1`: the inhibition was -27.2%.
With `O=C1CC(c2nc3ccccc3[nH]2)CN1Cc1ccccc1` (centres undefined) the figure was -15%; with `NC(=O)C1CCN(Cc2ccc(OCc3ccccc3)cc2)CC1`, -29.8%; with `CCOC(=O)c1ccc(NC(=S)NCCc2ccc(F)cc2)cc1`, 72.6% (active).
Take `COC(=O)C1CCN(Cc2cn(-c3ccccc3)nc2-c2ccc3c(c2)OCO3)CC1`: the inhibition was -55.9%.
For `Cc1ccc(C(=O)Nc2nc(-c3ccccc3)c(-c3ccccc3)o2)cc1`, the inhibition was 35.6%.
Take `COc1ccc(CN2C(=O)C(C)N(C(=O)c3c(F)cccc3F)c3ccccc32)cc1` (centres undefined): the inhibition was 6.5%.
`COc1ccc(CC(=O)Nc2cccnc2)cc1`: the inhibition was -8.6%.
As to `O=C(CSc1ccc2nnc(-c3ccncc3)n2n1)Nc1ccc2c(c1)OCCO2`, the inhibition was 9.6%.
`Cc1ccc(Sc2ccc(/C=N/O)cc2[N+](=O)[O-])cc1`: the inhibition was 54.4% (active).
With `O=C1CN(/N=C/c2ccc([N+](=O)[O-])o2)C(=O)N1` the figure was -4.5%.
With `Cc1cc2cc(CCNC(=O)c3cccc([N+](=O)[O-])c3)c(=O)[nH]c2cc1C` the figure was 3.3%.
In the case of `Cn1c(CCN2CCN(c3ccccn3)CC2)nc2cc(NC(=O)COc3ccc(Cl)cc3)ccc21`, the inhibition was 21%.
With `CCN(CC)CC(=O)NCc1cc(-c2ccc(OC)cc2)no1` the figure was -8.1%.

(Values after PubChem BioAssay AID1578 (Sanford-Burnham Center for Chemical Genomics, 2009).)
